Tau fluor counter: counter-screen for tau fibril formation inhibitors; Potency, µM (highest dose often 57.7 µM), without a hit: at the top dose activity change, negative = decrease; tau K18 P301L Alexa594 fluorescence, heparin fibrillization; AID 1463; 0.93% of 280,000 active; further: nearly all actives have a fitted effect of over 55% in size
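Human tau K18 P301L (15 uM unlabeled, 0.24 uM Alexa 594-labeled) in 100 mM sodium acetate pH 7 with 20 uM heparin, 6 hr at 37 C. ThT 30 uM added, 1 hr ambient; Alexa 594 FP and total fluorescence read at 555/632 nm.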
TRb-SRC2 inh: disrupts binding of human TR beta to SRC2; 0.065% of 280,000 active; Potency, µM (titrated, usually from 106 µM), for inactives: at the highest dose activity change, negative = inhibition, hits mostly inhibitors; TRbeta-SRC2 peptide binding, fluorescence polarization; receptor liganded with 1 µM T3; P10828;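 further: plate controls were bound peptide for no effect and peptide without receptor for full effect; nearly all actives have a fitted effect of over 50% in size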
Target sequence (P10828 whole entry, looked up): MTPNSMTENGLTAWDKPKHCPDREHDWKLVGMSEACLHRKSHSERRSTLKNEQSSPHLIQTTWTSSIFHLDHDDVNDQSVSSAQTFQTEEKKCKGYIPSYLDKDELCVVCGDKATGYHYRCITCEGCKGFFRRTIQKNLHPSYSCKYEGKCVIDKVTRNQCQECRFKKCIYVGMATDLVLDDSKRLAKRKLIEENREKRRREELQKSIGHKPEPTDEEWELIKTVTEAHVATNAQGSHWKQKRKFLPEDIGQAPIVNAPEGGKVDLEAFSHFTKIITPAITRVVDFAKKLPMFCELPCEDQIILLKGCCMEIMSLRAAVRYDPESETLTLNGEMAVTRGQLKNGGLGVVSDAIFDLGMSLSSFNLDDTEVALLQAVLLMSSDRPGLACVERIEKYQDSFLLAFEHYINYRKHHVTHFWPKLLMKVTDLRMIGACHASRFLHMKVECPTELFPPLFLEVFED
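Binding of a 20-amino-acid Texas Red SRC2 peptide (20 nM) to TRb ligand-binding domain (0.6 uM) with agonist T3 at 1 uM was followed by fluorescence polarization after a 5 hr room-temperature incubation.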
TexasRed fluor: Texas Red fluorescence interference in TRb-SRC2 counter-screen; TRb/SRC2 Texas Red total fluorescence interference; Potency, µM (series often up to 106 µM), inactives show at the top dose fluorescence change, negative = quenching; AID 1479; 0.29% of 280,000 active; active means well fitted curve in either direction with a large enough effect; inconclusive means small, poorly fitted or top-dose-only effect
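Human TRβ ligand-binding domain (0.6 uM) and Texas Red SRC2 peptide (20 nM) in Tris buffer with 1 uM T3 and 5% DMSO were incubated with pinned compound for 5 hr at ambient temperature. Total fluorescence was computed as S + 2P (555/632 nm).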
Tau fibril ThT: tau fibrillization inhibition (ThT binding); recombinant tau K18 P301L, heparin-induced fibrillization, ThT fluorescence; Potency, µM (highest dose often 57.4 µM), inactives show at the top dose activity, negative = inhibition, usual class: inhibitors; 2.1% of 270,000 active; AID 1460; P10636; further: nearly all actives have a fitted effect of over 55% in size
Target sequence (P10636 561-689 P618L limits assumed): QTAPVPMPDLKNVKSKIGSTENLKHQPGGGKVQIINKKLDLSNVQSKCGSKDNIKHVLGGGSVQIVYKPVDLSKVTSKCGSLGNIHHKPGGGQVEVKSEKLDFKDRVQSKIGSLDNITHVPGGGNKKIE
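K18 P301L tau (15 uM + 0.24 uM Alexa 594-tagged), heparin 20 uM, NaOAc pH 7, 6 h 37 C; ThT 30 uM, 1 h RT, ex 450/em 510 nm.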
Tau FP inhib: inhibitors of human tau fibril formation | P10636 | K18 P301L tau heparin fibrillization, Alexa594 FP, 6 h | Potency, µM (top dose mostly 57.7 µM), for the others: at the highest dose activity, negative = inhibition, actives largely listed as inhibitors | 0.39% of 280,000 active | AID 1468; further: nearly all actives have a fitted effect of over 55% in size
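Heparin (20 uM) drove fibril formation of recombinant tau K18 P301L, 15 uM unlabeled with 0.24 uM Alexa 594 label, for 6 hr at 37 C in 100 mM sodium acetate pH 7. Fluorescence polarization (555/632 nm) read 1 hr after 30 uM ThT.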
* hit, by the source's call; ? = inconclusive; . = no result shown; ! = a repeat was not active; [ ] = remark or other dose. In the library only some 3.1% were active in any assay of this set; here they are far more common. Unless noted, the call rests on the fitted dose curve; in most records, active means well fitted curve in the direction sought with a large enough effect; inconclusive means small, poorly fitted or top-dose-only effect, or another doubt; inactive means no such curve, though single readings can be large; an effect the other way counts as inactive or inconclusive. Unless noted, on the % scale 0 is the no-effect control and ±100 the full control effect; potency means the concentration at half of the fitted maximal effect.

SMILES	Tau fluor counter	TRb-SRC2 inh	TexasRed fluor	Tau fibril ThT	Tau FP inhib
CN1/C(=C\C=C2/SC(=S)NC2=O)C(C)(C)c2ccccc21	?	?	?	3.55µM*	1.1%
COc1ccc(N/N=C(\C=N\O)C(=O)c2ccc(OC)cc2)cc1	?	5.2%	-4.2%	12.6µM*	15.6%
COCCNC(=O)c1ccc(-n2c(-c3ccccc3)cc3c2CCC(C)C3)cc1 (stereo not given)	?	7.8%	-22.4%	-7.8%	8.3%
O=C(O)CCCNc1cc(N2CCN(C3CCCCC3)CC2)c2noc3c2c1C(=O)c1ccccc1-3	?	-21.9%	39.8µM*[fluorescent]	8.91µM*	?
NNC(=S)Nc1ccc(S(=O)(=O)N2CCCCC2)cc1	15.8µM*[quencher]	3.7%	-3.1%	-9.7%	14.0%
C=CC[n+]1c(/C=C2\C=Cc3cc(C)ccc3N2CC)ccc2ccccc21	14.1µM*[fluorescent]	4.5%	-0.7%	3.55µM*	-1.6%
CCOCCCNC1=C(Cl)C(=O)c2ccccc2C1=O	?	1.9%	-2.1%	15.8µM*	?
CC(=O)c1ccc(NC(=S)Nc2ccc3cn[nH]c3c2)cc1	?	-4.2%	-7.1%	15.8µM*	?
CCn1c2ccccc2c2cc(C3C(C#N)=C(N)Oc4n[nH]c(COC)c43)ccc21 (stereo not given)	?	-10.4%	-3.7%	15.8µM*	-16.9%
COc1ccc2c(c1)-c1nc(NC(=O)c3cccs3)sc1CC2	?	-7.7%	-3.9%	?	-4.9%
N#C/C(=N/Nc1ccc(S(=O)(=O)N2CCOCC2)cc1)C(N)=O	-1.9%	8.4%	-3.3%	-1.9%	-0.5%
Cc1ccc(N=Nc2c(N)[nH]n3c(=O)cc(-c4ccccc4)nc23)cc1	?	-10.4%	-5.7%	3.16µM*	1.5%
NC(=O)c1csc(-c2ccncc2)n1	-6.0%	-14.7%	-0.1%	-3.9%	-11.9%
O=C1C=C(Nc2ccccc2)C(=O)c2ccccc21	-22.5%	9.6%	0.0%	?	3.7%
COc1ccc(NC(=O)CN(c2ccc(C)cc2)S(=O)(=O)c2cccc3nonc23)cc1OC	?	1.5%	-1.8%	-7.4%	7.2%
COc1ccc2c([N+](=O)[O-])c(Cl)[nH]c2c1	?	5.1%	-0.4%	28.2µM*	?
O=C(NCc1ccccc1Cl)C1CCN(C(=O)N2CCOc3ccccc32)CC1	-5.7%	-3.0%	-11.0%	-0.1%	-9.4%
CC(=O)c1ccc(NC(=O)c2nc(-c3ccccc3)n(-c3ccc(Cl)cc3)n2)cc1	-29.7%	13.0%	-3.1%	-17.3%	-1.0%
CCc1cccc(C)c1N(C(=O)CS(=O)(=O)O)[C@@H](C)COC	.	7.6%[201 µM]	-2.9%[201 µM]	.	.
Fc1cccc(Cl)c1CNc1ccc(N2CCCC2)cc1	?	-19.0%	16.3%	5.62µM*	11.2µM*
NC(=O)[C@H]1CCCN1C(=O)[C@H](Cc1cnc[nH]1)NC(=O)[C@@H]1CCC(=O)N1	.	3.3%	?	.	.
Cc1ccc(-n2nnnc2SC(C(=O)c2c[nH]c3ccccc23)c2ccccc2)cc1 (stereo not given)	?	6.5%	-13.2%	17.1%	11.2µM*
COc1ccc(/C=C/C(=O)c2ccc(Cl)cc2)c(OC)c1	-10.7%	-0.2%	-6.5%	?	2.6%
CC(=O)[C@@H]1[C@@H]2C(=O)N(c3ccc(F)c(Cl)c3)C(=O)[C@@H]2C2c3ccccc3C=CN21 (stereo not given in full)	-17.4%	0.7%	2.0%	?	-2.5%
COc1cc(C(=O)OCC(=O)c2c[nH]c3ccccc23)ccc1OCC(=O)N1CCOCC1	?	-4.4%	-8.0%	?	0.4%
SMILES	Tau fluor counter	TRb-SRC2 inh	TexasRed fluor	Tau fibril ThT	Tau FP inhib
CCOC(=O)c1cccc(NC(=O)N2CC=C(c3c[nH]c4ccccc34)CC2)c1	12.6µM*[quencher]	-1.7%	-0.4%	?	-6.4%
COc1cc(Cl)c(C)cc1NS(=O)(=O)c1c(C)nc2sccn2c1=O	-13.3%	?	?	2.6%	-0.5%
CCCn1cc(S(=O)(=O)c2cccc(Cl)c2)c(=O)c2cc(F)c(N3CCN(CC)CC3)cc21	4.6%	-25.7%	112µM*[quencher]	5.8%	3.0%
Cc1ccc(-c2c(C)n3c4c(=O)n(C)c(=O)n(C)c4nc3n2-c2cccc(O)c2)cc1	?	-6.2%	11.2µM*[quencher]	?	-7.4%
COc1ccc(Nc2ncnc3sc(-c4ccccc4)cc23)cc1	7.94µM*[quencher]	-11.5%	-9.5%	?	?
Cc1c(N=NC2=C(O)CCCC2=O)c(=O)n(-c2ccccc2)n1C	-28.1%	3.7%	-2.7%	14.1µM*	?
Cc1ccc(C)c(N(C)S(=O)(=O)c2ccc3[nH]cc(C(=O)NCCN4CCOCC4)c(=O)c3c2)c1	-18.9%	-6.3%	-0.4%	2.1%	-8.2%
O=C(COc1ccccc1C(=O)N/N=C\c1ccc(O)c(O)c1)N/N=C/c1ccc(O)c(O)c1	?	6.6%	-21.4%	12.6µM*	9.8%
O=C1CCCC=C1[C@H](O)CCCCBr	-4.9%[11.6 µM]	0.6%[11.2 µM]	2.6%[11.2 µM]	-7.4%[11.5 µM]	-0.6%[11.6 µM]
CC(=O)c1ccc(N2CCN(C(=O)Nc3ccc(C(C)C)cc3)CC2)cc1	?	-1.7%	0.0316µM*![quencher]	?	-5.5%
O=C(NC(Cc1c[nH]c2ccccc12)C(=O)Nc1ccc(F)c([N+](=O)[O-])c1)c1cccs1 (stereo not given)	15.8µM*[quencher]	-3.2%	1.3%	?	14.9%
COc1cc(OC)c(N(C)S(=O)(=O)c2cccc(C(=O)OCC(=O)c3c[nH]c4ccccc34)c2)cc1Cl	?	-3.6%	2.8%	9.9%	12.6µM*
O=C1C(NS(=O)(=O)c2cccs2)=C(N2CCN(Cc3ccccc3)CC2)C(=O)c2ccccc21	?	0.3%	-4.9%	15.8µM*	-11.6%
Cc1cc2c(cc1C)CSC(c1c(O)ccc3ccccc13)SC2	7.94µM*[quencher]	-1.0%	-0.1%	?	22.4µM*
CCN(CC)C(=O)COC(=O)c1cc(-c2ccco2)nc2ccccc12	-11.6%	0.9%	35.5µM*[quencher]	?	-8.0%
COc1ccc2c(C)c(CC(=O)NCCc3ccc(Cl)cc3)c(=O)oc2c1C	-14.0%	-0.2%	13.3%	-7.2%	-6.9%
CC(=O)C(C(C)=O)c1c(Cl)c(O)c(O)c2c(C(=O)c3ccccc3)coc12	?	3.8%	-2.3%	15.8µM*	?
COc1ccc(C2NC3=C(CCCC3)C(C#N)(C#N)C2(C#N)C#N)cc1 (stereo not given)	?	?	16.4%	25.1µM*	?
COc1cccc(CNc2cnc3ccccc3c2)c1O	?	-1.7%	0.0%	?	10.3%
